Compound activity as filed in PubChem BioAssay.
Compounds with a hit are over-represented: about 3% of the library has one in this group of screens.
SENP7 inh = inhibitors of human SENP7 protease; inhibition, % at 5 µM; 330,000 compounds, 1.5% hits; Q9BQF6; recombinant SENP7, Z-RLRGG-aminoluciferin luminescence, 40 min; AID 434973;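 active means inhibition above about 50% at the single test dose, limit read from the data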
PPC-1+TRAIL kill = PPC-1 cancer cell killing with TRAIL present; cell killing (% activity), % at 4 µM or 5 µM; PPC-1 cells + TRAIL, ATPLite viability luminescence; 220,000 compounds, 0.41% hits;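 active means cell killing above 50% in the first pass at 4 µM, then a duplicate retest at 5 µM averaging 50% or more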
SENP6 inh = SENP6 protease inhibition | Q9GZR1 | Recombinant SENP6 catalytic domain, aminoluciferin luminescence | inhibition, % at 10 µM | 330,000 compounds, 1.8% hits | AID 2599;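 active means inhibition above about 50% at the single tested dose, limit read from the data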
Target sequence (Q9GZR1 628-1112 limits assumed): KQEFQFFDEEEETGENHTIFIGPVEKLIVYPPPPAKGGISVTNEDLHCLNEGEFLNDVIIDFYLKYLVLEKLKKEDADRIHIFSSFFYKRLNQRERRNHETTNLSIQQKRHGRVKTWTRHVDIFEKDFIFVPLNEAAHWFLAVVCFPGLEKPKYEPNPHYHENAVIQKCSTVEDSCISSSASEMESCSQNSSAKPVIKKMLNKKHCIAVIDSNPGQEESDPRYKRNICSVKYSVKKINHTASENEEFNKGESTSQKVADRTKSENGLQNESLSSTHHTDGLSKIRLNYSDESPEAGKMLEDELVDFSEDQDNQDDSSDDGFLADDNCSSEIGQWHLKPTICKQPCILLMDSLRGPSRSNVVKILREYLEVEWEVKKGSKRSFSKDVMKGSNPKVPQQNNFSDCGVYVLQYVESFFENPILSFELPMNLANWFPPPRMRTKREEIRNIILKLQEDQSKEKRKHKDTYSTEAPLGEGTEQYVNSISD
C8 TRAIL sens = caspase-8 TRAIL sensitization | NB7+C8 cells + TRAIL, ATPlite viability luminescence | inhibition (viability loss, TRAIL sensitization), % at 10 µM | 360,000 compounds, 1% hits | AID 624354;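 active means compounds causing at least 50% loss of cell viability in the single-dose screen, relative to plate controls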
SENP8 block-1 = blocks the human protease SENP8; purified SENP8, Z-RLRGG-aminoluciferin cleavage, luminescence; inhibition, % at 10 µM; 330,000 compounds, 1.2% hits; AID 2540; in the data active means inhibition above about 50%
SENP8 block-2 = SENP8 (human) protease inhibition | AID 602440 | recombinant SENP8, Nedd8 substrate fluorescence | inhibition, % at 20 µM | Q96LD8 | 360,000 compounds, 0.64% hits; in the data active means inhibition mostly above about 40%, no sharp cut-off; inactive means mostly below about 27%
Numbers stand for hits; ! = not confirmed by another sample.

Screening COc1ccc(N(C(=O)CNC(=O)c2ccco2)C(C(=O)NCC2CCCO2)c2ccccc2)cc1 (centres undefined) returned SENP7 inh inactive, SENP6 inh inactive, C8 TRAIL sens inactive, SENP8 block-1 inactive and SENP8 block-2 inactive.
For C/C(=C\C(=S)Nc1ccccc1)Nc1cccc2ccccc12 the results were SENP7 inh inactive, PPC-1+TRAIL kill inactive, SENP6 inh 83, C8 TRAIL sens inactive, SENP8 block-1 71 and SENP8 block-2 inactive.
Screening O=C(OCc1ccccc1)N(CCCCN(CCCNCc1ccccc1)C(=O)OCc1ccccc1)CCCNCc1ccccc1 returned C8 TRAIL sens 96 and SENP8 block-2 inactive.
Screening COc1ccc2oc(-c3ccccc3)cc(=O)c2c1 returned C8 TRAIL sens 71.8 and SENP8 block-2 inactive.
Cc1ccc(S(=O)(=O)N2C[C@@H](C)[C@]3(C2)[C@H](O)[C@H](OC(=O)NC2CCCC2)C[C@H]2C(=O)N(c4ccccc4)C(=O)[C@H]23)cc1 was read as C8 TRAIL sens inactive and SENP8 block-2 inactive.
For O=C(Nc1ccccc1)c1cn2ccccc2n1 the results were SENP7 inh 91, PPC-1+TRAIL kill inactive, SENP6 inh 90, C8 TRAIL sens 58, SENP8 block-1 82 and SENP8 block-2 inactive.
Oc1ccc(C=Nc2ccccc2-c2nc3ccccc3[nH]2)c(O)c1 was read as SENP7 inh inactive, PPC-1+TRAIL kill inactive, SENP6 inh inactive, C8 TRAIL sens inactive, SENP8 block-1 inactive and SENP8 block-2 inactive.
`O=[N+]([O-])c1cccc(-c2cnc3ccccc3n2)c1` gave SENP7 inh inactive, PPC-1+TRAIL kill inactive, SENP6 inh inactive, C8 TRAIL sens inactive, SENP8 block-1 inactive and SENP8 block-2 inactive.
For CCCNCc1nnc(-c2ccccc2Cl)o1 the results were SENP7 inh inactive, PPC-1+TRAIL kill inactive, SENP6 inh inactive, C8 TRAIL sens inactive, SENP8 block-1 inactive and SENP8 block-2 inactive.
`COc1ccc(OC(=O)N2C/C(=C/c3ccccc3)C(=O)/C(=C\c3ccccc3)C2)cc1` gave C8 TRAIL sens 52 and SENP8 block-2 inactive.
`Cc1cc2[nH]c3c4ccccc4nc(C)c3c2cc1C` gave C8 TRAIL sens 83 and SENP8 block-2 inactive.
`CC(=O)c1ccc(NC(=O)Nc2cccnc2)cc1` gave SENP7 inh inactive, SENP6 inh inactive, C8 TRAIL sens 52.3, SENP8 block-1 inactive and SENP8 block-2 inactive.
`COC(=O)c1cnn(-c2ccccc2)c1/C=N/NC(=S)Nc1ccc(Cl)cc1` gave SENP7 inh inactive, PPC-1+TRAIL kill inactive, SENP6 inh inactive, C8 TRAIL sens inactive, SENP8 block-1 inactive and SENP8 block-2 inactive.
Screening Cc1occc1C(=O)N/N=C/C=C/c1ccc(N(C)C)cc1 returned SENP7 inh inactive, SENP6 inh inactive, C8 TRAIL sens inactive, SENP8 block-1 inactive and SENP8 block-2 inactive.
`Cc1coc2c1C(=O)C(=O)c1c-2ccc2c1CCCC2(C)C` gave SENP7 inh inactive, PPC-1+TRAIL kill inactive, SENP6 inh inactive, C8 TRAIL sens inactive, SENP8 block-1 inactive and SENP8 block-2 61.
`CCC(C)Nc1ccc(NC(C)CC)cc1` (centres undefined) gave SENP7 inh inactive, SENP6 inh inactive, C8 TRAIL sens 77, SENP8 block-1 inactive and SENP8 block-2 inactive.
Screening CC(C)(C)OC(=O)NCCCCCNC(=O)c1[nH]cnc1C(=O)Nc1cc(Br)ccc1F returned C8 TRAIL sens 57.7 and SENP8 block-2 inactive.
Cc1ccccc1NC(=O)C1Cc2ccccc2CN1C(=O)OCc1ccccc1 (centres undefined) was read as SENP7 inh inactive, PPC-1+TRAIL kill inactive, SENP6 inh inactive, C8 TRAIL sens inactive, SENP8 block-1 inactive and SENP8 block-2 inactive.
Screening COc1ccc(C(=O)Nc2cccc(OC(=O)c3ccco3)c2)cc1 returned SENP7 inh inactive, SENP6 inh inactive, C8 TRAIL sens inactive, SENP8 block-1 inactive and SENP8 block-2 inactive.
Screening CC(C)(C)NC(=O)CSc1nc2[nH]ncc2c(=O)[nH]1 returned SENP7 inh inactive, PPC-1+TRAIL kill inactive, SENP6 inh inactive, C8 TRAIL sens inactive, SENP8 block-1 inactive and SENP8 block-2 inactive.
For Nc1ncnc2c(C3OC(CO)C(O)C3O)c[nH]c12 (centres undefined) the results were C8 TRAIL sens 87.7 and SENP8 block-2 inactive.
Screening CC1=NN(c2ccccc2)C(=O)/C1=C/c1cccs1 returned SENP7 inh inactive, PPC-1+TRAIL kill inactive, SENP6 inh inactive, C8 TRAIL sens inactive, SENP8 block-1 inactive and SENP8 block-2 inactive.
Screening O=C(N/N=C/c1cccnc1)c1ccc2c(c1)OCO2 returned SENP7 inh inactive, SENP6 inh inactive, C8 TRAIL sens 49.9, SENP8 block-1 inactive and SENP8 block-2 inactive.
`COc1ccccc1C(=O)Nc1nnc(SCC(=O)NCc2ccco2)s1` gave SENP7 inh inactive, SENP6 inh inactive, C8 TRAIL sens inactive, SENP8 block-1 inactive and SENP8 block-2 inactive.
O=C1/C(=C/c2cccs2)SC(=S)N1c1cccc(O)c1 was read as SENP7 inh inactive, PPC-1+TRAIL kill inactive, SENP6 inh inactive, C8 TRAIL sens inactive, SENP8 block-1 inactive and SENP8 block-2 48.
Screening O=C1NCCOC(=O)[C@@H](Cc2ccc(F)cc2)C/C=C\C[C@@H]1CC(=O)N(CCO)Cc1ccccc1 returned SENP7 inh inactive, SENP6 inh inactive, C8 TRAIL sens inactive, SENP8 block-1 inactive and SENP8 block-2 inactive.
For O=C1c2ccccc2NC(c2ccc3c(c2)OCCO3)N1c1ccc2c(c1)OCCO2 (centres undefined) the results were SENP7 inh inactive, PPC-1+TRAIL kill inactive, SENP6 inh inactive, C8 TRAIL sens 64, SENP8 block-1 inactive and SENP8 block-2 inactive.
Screening CCc1ccc(-c2cc(C(=O)O)c3ccccc3n2)s1 returned SENP7 inh inactive, SENP6 inh inactive, C8 TRAIL sens 68, SENP8 block-1 inactive and SENP8 block-2 inactive.
`CCCCCCCCCCCCCCC[C@@H](O)[C@@H](N)CO` gave C8 TRAIL sens 95 and SENP8 block-2 inactive.
C[C@@H](N)C(=O)NC[C@H]1CC[C@H](C(=O)N[C@@H](Cc2ccccc2)C(=O)O)CC1 was read as SENP7 inh inactive, SENP6 inh inactive, C8 TRAIL sens inactive, SENP8 block-1 inactive and SENP8 block-2 inactive.
CC12CCC(/C(=C/NNc3ccc([N+](=O)[O-])cc3[N+](=O)[O-])C1=O)C2(C)C (centres undefined) was read as C8 TRAIL sens inactive and SENP8 block-2 30.4.
O=C(NC(=O)c1ccccc1)Nc1cccc(S(=O)(=O)N2CCCCC2)c1 was read as SENP7 inh inactive, SENP6 inh inactive, C8 TRAIL sens inactive, SENP8 block-1 inactive and SENP8 block-2 inactive.
CCOC(=O)N=Nc1c(O)n(CC(=O)OC)c2ccccc12 was read as SENP7 inh inactive, PPC-1+TRAIL kill inactive, SENP6 inh inactive, C8 TRAIL sens inactive, SENP8 block-1 inactive and SENP8 block-2 inactive.
